Rows were chosen to be rich in hits. Some 6.6% of all compounds tested hit in one or more screens of this group.
TGFb SMAD3 inh: qHTS for Inhibitors of TGF-b. Potency, µM (top dose mostly 46.1 µM), usual class: inhibitors. HepG2 CAGA-GFP TGF-b/SMAD3 reporter, GFP fluorescence, 18 h; TGF-beta stimulated, 500 pg/mL final. 410,000 tested, 1.2% active; note: nearly all actives have a fitted effect of over 65% in size
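TGF-beta reporter screen: HEPG2 CAGA-GFP, 1% FBS, 500 pg/mL TGF-beta final, 18 h; per-cell GFP summed per well; curves fitted and categorized by class.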
KB-3-1 cytotox: qHTS assay for MDR1-selective chemotherapeutics: Primary screen using the parental adenocarcinoma cell KB-3-1; KB-3-1 viability, CellTiter-Glo ATP luminescence, 72 h; Potency, µM (top dose mostly 46.1 µM), usual class: cytotoxic; 400,000 tested, 1.4% active; AID 1347075, 2019; note: nearly all actives have a fitted effect of over 60% in size
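Here the drug-naive KB-3-1 line serves as comparator for MDR sub-line selectivity; cells received compound titrations, 72 h at 37 °C, then CellTiter-Glo readout.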
HT1080NT lethal: qHTS for induction of synthetic lethality in tumor cells producing 2HG: qHTS for the HT-1080-NT fibrosarcoma cell line; Potency, µM (doses to about 46.1 µM), actives largely listed as cytotoxic; HT-1080-NT fibrosarcoma viability, CellTiter-Glo ATP luminescence, 48 h; 360,000 tested, 1.6% active;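 note: NT is the 2HG producing partner of a matched IDH1 knockdown line; nearly all actives have a fitted effect of over 55% in size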
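A 48-hour cytotoxicity screen used HT-1080-NT cells plated 2 hours before compound delivery. ATP-based CellTiter-Glo luminescence measured viability, normalized to DMSO and no-cell controls.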
HepG2 tox: qHTS for Inhibitors of TGF-b: Cytotox Counterscreen | 410,000 tested, 0.76% active | AID 588856, 2011 | HepG2 CAGA-GFP viability, ATP luminescence, 18 h | Potency, µM (doses to about 46.1 µM), actives largely listed as cytotoxic
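CellTiter-Glo luminescence gave cytotoxicity after 18 hours at 37 degrees C. The cells were HepG2 CAGA-GFP in 1% FBS DMEM, stimulated with 500 pg/mL TGF-beta after compound addition. %Activity was normalised to no-cell wells (complete cell-killing) and DMSO (no toxicity), and curves were fitted and classified.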
KB-V1 MDR tox: qHTS assay for MDR1-selective chemotherapeutics: Primary screen using the drug-selected MDR subline cells KB-V1; KB-V1 MDR cells viability, CellTiter-Glo, 72 h; Potency, µM (titrated, usually from 46.1 µM), hits mostly cytotoxic; 400,000 tested, 3.4% active; note: nearly all actives have a fitted effect of over 60% in size
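KB-V1, DMEM (no phenol red) + 10% FBS; cpd pin-transferred, titration series; 72 h, 37 degrees C; CellTiter-Glo, luminescence. Data normalized, curve-fit.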
HT1080 IDH1KD tx: qHTS for induction of synthetic lethality in tumor cells producing 2HG: qHTS for the HT-1080-IDH1KD cell line; HT-1080 IDH1 knockdown viability, ATP luminescence, 48 h; 360,000 tested, 2% active; Potency, µM (doses to about 46.1 µM), usual class: cytotoxic; AID 686971, 2013
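Using the IDH1-knockdown HT-1080 line run in the same batch and compound series as the NT line, viability after 48 h at 37 °C was determined by CellTiter-Glo luminescence and expressed as % activity.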
Numbers stand for hits; i = inactive; ? = inconclusive; nt = no result shown. Calls come from the whole dose curve; as a rule, active = well fitted curve in the direction sought with a large enough effect; inconclusive = small, poorly fitted or top-dose-only effect, or another doubt; inactive = no such curve, though single readings can be large; an effect the other way counts as inactive or inconclusive.

SMILES	TGFb SMAD3 inh	KB-3-1 cytotox	HT1080NT lethal	HepG2 tox	KB-V1 MDR tox	HT1080 IDH1KD tx
N#C/C(=N\Nc1ccccc1Cl)C(=O)c1ccccc1	?	15µM	?	i	?	?
CCCCC(CC)Cn1c(Oc2ccccc2)nc2c1c(=O)n(C)c(=O)n2C (centres undefined)	?	i	nt	i	i	nt
CCCCC(=O)Nc1ccc(C(=O)OCc2cc(=O)n3ccsc3n2)cc1	i	i	nt	i	i	nt
Cc1ccc(S(=O)(=O)CCc2nnc(N)s2)cc1C	i	i	i	i	i	i
CCc1ccc(-n2c(SCc3ccccc3Cl)nc3[nH]ncc3c2=O)cc1	?	i	nt	i	i	nt
O=C(Nc1cnn(Cc2ccc(Cl)cc2Cl)c1)c1cc(-c2cccs2)on1	?	i	i	i	?	i
Nc1c(C(=O)NCc2ccco2)c2nc3ccccc3nc2n1CCc1ccc(F)cc1	15.8µM	i	?	i	16.4µM	?
COc1ccc(Cl)cc1NC(=O)c1cnc(N2CCCCC2)c2ccccc12	i	i	nt	i	i	nt
CCOC(=O)C1CCCN(C(=O)c2cc(COc3ccc(C)nc3)on2)C1 (centres undefined)	i	i	i	i	16µM	i
O=C(NC(=S)Nc1ccc(N2CCOCC2)cc1)c1ccco1	i	i	i	i	16µM	i
CN1CCN(S(=O)(=O)c2ccc([N+](=O)[O-])cc2)CC1	i	i	i	i	i	i
O=[N+]([O-])/C=C/c1cn(Cc2ccc(Cl)cc2)c2ccccc12	i	i	16µM	3.5µM	?	i
CN1C(=O)c2ccccc2Sc2ccc(NC(=O)c3ccccc3F)cc21	i	i	nt	i	?	nt
Cn1c(SCC(=O)c2ccc3c(c2)Cc2ccccc2-3)nnc1-c1cccc(N)c1	i	i	i	i	16µM	i
COc1ccc(NC(=O)C2CCN(S(=O)(=O)c3ccc4c(c3)CCCC(=O)N4)CC2)c(OC)c1	i	i	nt	i	i	nt
O=C(Nc1ccc(F)cc1)C1CCN(S(=O)(=O)c2ccc3c(c2)CCCN3C(=O)C2CCC2)CC1	i	?	nt	i	i	nt
c1ccc(Nc2nc(N3CCNCC3)nc(N3CCOCC3)n2)cc1	i	i	i	i	?	i
Cc1ccc(Cc2c(-c3ccc(C#N)cc3)nc3ccc(Br)cn23)cc1	i	?	i	i	i	i
COc1ccc(CCNc2c(C)c(C)nc3ncnn23)cc1	i	i	10µM	i	i	7.1µM
Nc1c(-c2ccc(Cl)cc2)cnn1-c1cccc([N+](=O)[O-])c1	i	?	i	i	?	i
COc1ccc(Cn2cc(C(=O)c3ccc(C)c(C)c3)c(=O)c3ccccc32)cc1	?	i	nt	i	i	nt
CCOC(=O)c1cnc(-n2nc(C)cc2C)nc1NC1CCCC1	?	i	?	11.2µM	5.17µM	?
CC[N+](CC)(CC#Cc1ccccc1)CC#Cc1ccccc1	i	8.2µM	?	i	i	i
O=C(CN1CCN(c2ccc(Cl)cc2)CC1)Nc1ccc(F)cc1	i	?	i	i	21µM	i
COc1cccc(/C=C/C(=O)c2ccc(C)c([N+](=O)[O-])c2)c1	?	i	?	i	i	i
SMILES	TGFb SMAD3 inh	KB-3-1 cytotox	HT1080NT lethal	HepG2 tox	KB-V1 MDR tox	HT1080 IDH1KD tx
COc1ccc(-c2nnc(SCc3nnc(-c4ccc(Cl)cc4)o3)n2-c2ccccc2)cc1	?	?	i	i	3.7µM	i
O=C(CCCl)Nc1cccc2cccnc12	7.1µM	nt	nt	i	nt	nt
Cc1cccc(N2CCN(C(c3ccc(F)cc3)c3nnc(-c4ccccc4)o3)CC2)c1C (centres undefined)	i	i	nt	i	?	nt
CCCCN(CCCNC(=O)C1CCN(C(=O)c2cc3sccc3n2C)CC1)Cc1ccccc1	?	?	18µM	i	i	?
O=[N+]([O-])c1ccc(N=Nc2c(O)[nH]c3ccc(F)cc23)cc1	i	?	i	i	?	i
COc1ccc(Cc2noc(CN3CCN(c4ccc(Cl)cn4)CC3)n2)cc1OC	i	?	i	i	3.26µM	i
COc1cc2nc(N3CCCCC3)nc(NC3CC3)c2cc1OC	nt	nt	i	nt	nt	i
CCOc1ccc(NC(=O)C[n+]2ccc(N(C)C)cc2)cc1	i	10µM	i	i	i	?
